Screening data: PubChem BioAssay, National Center for Advancing Translational Sciences (NCATS)
An excerpt weighted towards active compounds, which were near 6.6% of everything screened.
TGFb inhibitor = qHTS for Inhibitors of TGF-b | actives 1.2% (n = 410,000) | AID 588855, 2011 | Potency, µM (top dose mostly 46.1 µM), most hits filed as inhibitors | HepG2 CAGA-GFP TGF-b/SMAD3 reporter, GFP fluorescence, 18 h; TGF-beta stimulated, 500 pg/mL final; note: nearly all actives have a fitted effect of over 65% in size
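HEPG2 CAGA-GFP, 1000 cells/well; 2 h settle, 37 C; cpd via pin tool; TGF-b 500 pg/mL final; 18 h, 37 C; GFP imaging ex488/em500-530; %Activity normalised to -TGF-b and +DMSO controls; CRC fit, curve class.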
HepG2 viability = qHTS for Inhibitors of TGF-b: Cytotox Counterscreen; HepG2 CAGA-GFP viability, ATP luminescence, 18 h; actives 0.76% (n = 410,000); Potency, µM (titrated, usually from 46.1 µM), most hits filed as cytotoxic
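HepG2 CAGA-GFP cells (1000/well, DMEM with 1% FBS) received compound, then TGF-beta at 500 pg/mL final, and were incubated 18 hours at 37 degrees C. Viability was read by CellTiter-Glo luminescence. Media-only wells were set as complete cell-killing and DMSO as no toxicity.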
HT1080 IDH1KD tx = qHTS for induction of synthetic lethality in tumor cells producing 2HG: qHTS for the HT-1080-IDH1KD cell line; HT-1080 IDH1 knockdown viability, ATP luminescence, 48 h; Potency, µM (series often up to 46.1 µM), usual class: cytotoxic; actives 2% (n = 360,000)
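CellTiter-Glo luminescence after 48 h compound exposure at 37 degrees C of IDH1-knockdown HT-1080 cells in 5% FBS RPMI. %Activity scaled between DMSO wells and cell-free media wells, with curves fitted and assigned curve classes.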
KB-V1 MDR tox = qHTS assay for MDR1-selective chemotherapeutics: Primary screen using the drug-selected MDR subline cells KB-V1 | Potency, µM (top dose mostly 46.1 µM), most hits filed as cytotoxic | actives 3.4% (n = 400,000) | AID 1347076, 2019 | KB-V1 MDR cells viability, CellTiter-Glo, 72 h; note: nearly all actives have a fitted effect of over 60% in size
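KB-V1 MDR subline cells in DMEM (phenol-red free, 10% FBS) exposed to compounds in qHTS concentration series for 72 h at 37 degrees C. Viability read by CellTiter-Glo luminescence; concentration-effect curves fitted after normalization and correction.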
KB-3-1 tox = qHTS assay for MDR1-selective chemotherapeutics: Primary screen using the parental adenocarcinoma cell KB-3-1. Potency, µM (doses to about 46.1 µM), most hits filed as cytotoxic. AID 1347075, 2019. actives 1.4% (n = 400,000). KB-3-1 viability, CellTiter-Glo ATP luminescence, 72 h; note: nearly all actives have a fitted effect of over 60% in size
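Screening of KB-3-1 cells (DMEM, 10% FBS, phenol-red free) ran from lowest to highest compound concentration; after 72 h at 37 °C viability was read luminescently and curves fitted.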
HT1080-NT tox = qHTS for induction of synthetic lethality in tumor cells producing 2HG: qHTS for the HT-1080-NT fibrosarcoma cell line. HT-1080-NT fibrosarcoma viability, CellTiter-Glo ATP luminescence, 48 h. Potency, µM (doses to about 46.1 µM), actives largely listed as cytotoxic. actives 1.6% (n = 360,000). AID 686970, 2013;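 note: NT is the 2HG producing partner of a matched IDH1 knockdown line; nearly all actives have a fitted effect of over 55% in size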
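Compounds were tested in concentration-response format on HT-1080-NT cells for 48 hours at 37 degrees C. Cell viability came from CellTiter-Glo luminescence; curves were classified by r2, response magnitude and activity.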
A number is an active result; 0 = inactive; ? = inconclusive; - = no result shown. Calls come from the whole dose curve; as a rule, active = well fitted curve in the direction sought with a large enough effect; inconclusive = small, poorly fitted or top-dose-only effect, or another doubt; inactive = no such curve, though single readings can be large; an effect the other way counts as inactive or inconclusive.

SMILES	TGFb inhibitor	HepG2 viability	HT1080 IDH1KD tx	KB-V1 MDR tox	KB-3-1 tox	HT1080-NT tox
CN(C)c1ccc(C(=O)OCC(=O)Nc2cccc(S(=O)(=O)N3CCCC3)c2)cc1	0	0	0	16.4µM	0	0
Cc1ccccc1Nc1cc(C(=O)NCc2ccco2)c2ccccc2n1	0	0	0	8.2µM	?	0
O=C(c1cccc(Cl)c1)N1CCC(=O)N([C@H](COCc2cccc(Cl)c2)Cc2ccccc2)CC1	-	-	16µM	?	?	?
COC(=O)[C@@]1(Cc2ccc(F)cc2)[C@H]2c3cc(C(=O)N4CCCC4)n(CCc4ccc(OC)c(Br)c4)c3C[C@H]2CN1C(=O)c1ccccc1	-	-	0	?	25.9µM	0
Cc1ccc(CCNC(=O)CCN2N=C(c3ccc(C)cc3)CCC2=O)cc1	0	0	-	-	-	-
O=C(Nc1nc2ccccc2s1)c1c(F)cccc1Cl	0	0	0	0	?	0
CCN(CC1COc2ccccc2O1)S(=O)(=O)c1ccc(C)cc1 (configuration not stated)	?	0	0	23.1µM	0	0
CC1CCN(C2=C(NS(=O)(=O)c3ccc(Br)cc3)C(=O)c3ccccc3C2=O)CC1	?	0	0	?	?	18.4µM
c1ccc(C[n+]2c(-c3ccccc3)csc2Nc2ccccc2)cc1	?	0	0	16.4µM	20.6µM	0
O=C(c1ccc2c(Cl)c3c(nc2c1)CCCC3)N1CCN(c2cccc(Cl)c2)CC1	?	0	-	?	?	-
Cc1ccc(C(=O)CSC2=C(C#N)C(c3ccco3)CC(=O)N2)c(C)c1 (configuration not stated)	0	0	?	15µM	0	?
COC(=O)c1ccccc1NC(=O)N1c2ccccc2CC1C (configuration not stated)	0	0	0	23µM	0	0
COc1ccccc1OCCSc1nc(N)cc(N)n1	0	0	0	0	0	0
Cc1ccc(C)c(CNC(=O)CN2C(=O)CSc3ccc(S(=O)(=O)N(C)C)cc32)c1	?	0	-	0	0	-
CC(C)COc1ccccc1C1CC(=O)Nc2cc3c(cc21)OCO3 (configuration not stated)	?	0	-	?	6.51µM	-
CN(c1cccc(Cl)c1)S(=O)(=O)c1cccc(C(=O)NCc2ccncc2)c1	0	0	0	0	0	0
COc1ccc(CNC(=O)CSc2ncc3c(n2)-c2ccc(Cl)cc2N(Cc2ccccc2)S3(=O)=O)cc1	0	0	-	0	0	-
COc1ccc(OCC(O)CNC(=O)c2ccc(Br)cc2)cc1 (configuration not stated)	?	0	0	4.11µM	0	0
Cn1nc(-c2ccccc2)c(CSc2ccccc2Cl)c1Cl	0	0	?	12µM	?	?
COc1ccc(-c2cc(-c3ccccc3)nc(N)n2)c(O)c1	?	0	?	21µM	?	0
Cc1ccccc1NC(=O)C1CC(=O)N(c2ccc3c4c(cccc24)CC3)C1 (configuration not stated)	0	0	0	0	0	0
CN(C)CCCNC(=S)N1CCC(C(=O)c2ccc(Cl)cc2)CC1	0	0	0	0	0	0
CCOC(=O)C1CCCN(C(=O)c2ccc3c(c2)sc2nc(-c4cccc(OC)c4)cn23)C1 (configuration not stated)	?	0	-	-	-	-
CCOc1ccc(-n2c(SCC(=O)NCc3ccco3)nc3ccccc3c2=O)cc1	0	0	0	0	0	0
COCCCNC(=O)C[C@@H]1C[C@@]2(C(=O)OC)CC(C)(C)CC=C2N(Cc2ccc3c(c2)OCO3)C1=O	-	-	0	?	0	0
SMILES	TGFb inhibitor	HepG2 viability	HT1080 IDH1KD tx	KB-V1 MDR tox	KB-3-1 tox	HT1080-NT tox
COc1ccc(/C=N/Nc2ncnc3sc4c(c23)CCCC4)cc1OC	0	0	?	?	18µM	?
C[N+]1(CCCCSc2ccc(O)cc2)CCCCC1	0	0	0	0	18µM	0
COc1ccc(-n2ccnc(NCCc3ccc(S(N)(=O)=O)cc3)c2=O)cc1	0	0	-	0	0	-
Cc1ccc(C)c(N2CCN(C(=O)c3ccc(NC(=O)c4nsc5ccccc45)cc3)CC2)c1	0	0	-	0	0	-
CCC(C(=O)Nc1cccc(-c2cn3cccnc3n2)c1)c1ccccc1 (configuration not stated)	0	0	-	0	0	-
CCc1ccc(OCC(=O)NCC(c2ccc(OC)cc2)N2CCOCC2)cc1 (configuration not stated)	?	0	-	-	-	-
Cc1cc(C)nc(NN=C(c2ccccc2)c2ccccc2)n1	11µM	0	0	0	0	0
Cc1nn(CC(=O)NCc2ccc(OC(C)C)cc2)c(=O)c2c(C)n(-c3ccc(Cl)cc3)nc12	0	0	-	-	-	-
CS(=O)(=O)c1oc(-c2ccc(F)cc2)nc1S(=O)(=O)c1ccc(Cl)cc1	3.2µM	5µM	-	-	-	-
Cc1sc2cc3c(c(C(=O)c4ccccc4)[n+]2c1C)-c1cccc2cccc-3c12	?	0	8.2µM	0	7.3µM	8.2µM
CC1CCCC(NC(=O)CSc2ccc(F)cc2)C1C (configuration not stated)	0	0	0	0	0	0
O=C(Nc1ccn(Cc2ccccc2F)n1)c1ccc(COc2ccccc2Cl)cc1	0	0	?	2.6µM	?	0
Nc1c(C(=O)c2ccccc2)sc2nsc(SCCN3CCCC3)c12	0	0	23.1µM	?	?	11.6µM
O=C(CCCCn1c(=O)c2ccccc2n(Cc2ccccc2Cl)c1=O)NCc1ccc2c(c1)OCO2	0	0	-	?	0	-
CC(=O)c1ccc(-c2cnc3c(NC=O)cc(-c4ccc(C(=O)NC5CC5)cc4)cn23)cc1	?	0	7.31µM	0	0	14.6µM
Cc1ccc(-n2c(C)nc3c(cnn3-c3ccccc3)c2=O)cc1	0	0	-	16.4µM	?	-
COc1cccc2sc(N(Cc3cccnc3)C(=O)C3CCCCC3)nc12	?	0	-	-	-	-
COC(=O)CNC(=O)CNC(=O)c1nn(-c2ccc(OC)c(Cl)c2)c(=O)c2ccccc12	0	0	0	0	0	0
CN(C)c1ccc(/C=C/c2c(F)cnc3ccccc23)cc1	?	0	-	?	9.2µM	-
CCN(CC)C(=O)C1CCN(S(=O)(=O)c2ccc3oc4ccccc4c3c2)CC1	0	0	0	12µM	0	0
COc1ccc(-c2cc(C(C)=O)c(C)n2CCC(=O)Nc2cccc(C)c2C)cc1	0	0	-	0	0	-
CC1CCN(S(=O)(=O)c2ccc3nc(Nc4cccc(C(F)(F)F)c4)ccc3c2)CC1	?	0	-	-	-	-
